Records with an inconclusive call do not appear. Calls of active or inactive are those of the source. Unless noted, calls come from the whole dose curve; as a rule, active = well fitted curve in the direction sought with a large enough effect in the repeat runs; inconclusive = weak or mixed curves; inactive = no such curve, though single readings can be large; an effect the other way counts as inactive or inconclusive.
What was measured:
[1] = qHTS assay to identify small molecule antagonists of the glucocorticoid receptor (GR) signaling pathway - cell viability counter screen (AID 720693); note: nearly all actives have a fitted effect of over 55% in size
[2] = qHTS assay for identifying genotoxic compounds that show differential cytotoxicity against isogenic chicken DT40 cell lines with known DNA damage response pathways - wild type cell line (AID 743012); note: nearly all actives have a fitted effect of over 60% in size
Method in brief: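 300 wt DT40 cells/well; cpd (DMSO) pintool-transferred after ~0.5 h at 37 C/5% CO2; 40 h incubation; CellTiter-Glo added, 30 min RT; luminescence read.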

[3] = qHTS assay for identifying genotoxic compounds that show differential cytotoxicity against isogenic chicken DT40 cell lines with known DNA damage response pathways - Rev3 mutant cell line (AID 743014); note: nearly all actives have a fitted effect of over 55% in size
[4] = qHTS assay for identifying genotoxic compounds that show differential cytotoxicity against isogenic chicken DT40 cell lines with known DNA damage response pathways - Rad54/Ku70 mutant cell line (AID 743015); note: nearly all actives have a fitted effect of over 60% in size
[5] = qHTS assay to identify small molecule antagonists of the androgen receptor (AR) signaling pathway - cell viability counter screen (AID 743033; note: nearly all actives have a fitted effect of over 45% in size)
[6] = qHTS assay to identify small molecule antagonists of the androgen receptor (AR) signaling pathway using the MDA cell line - cell viability counter screen (AID 743041; note: nearly all actives have a fitted effect of over 45% in size)
Method in brief: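 Viability read by CellTiter-Fluor fluorescence in the same wells as the antagonist screen, added after 15.5 h of a 16 h, 37C exposure. Human breast carcinoma MDA-kb2 AR-luc cells, compounds co-dosed with agonist R1881.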

[7] = qHTS assay to identify small molecule antagonists of the thyroid receptor (TR) signaling pathway - cell viability counter screen (AID 743064); note: nearly all actives have a fitted effect of over 50% in size
Method in brief: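 Rat GH3 pituitary tumor cells stably expressing two TR response elements driving luciferase were plated, rested 4 h, then dosed with library compounds and T3 (1 nM final). After 23.5 h at 37 °C, CellTiter-Fluor was added for 30 min and fluorescence recorded.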

[8] = qHTS assay to identify small molecule antagonists of the thyroid receptor (TR) signaling pathway (AID 743065); note: series mostly up to about 70 µM; nearly all actives have a fitted effect of over 55% in size
Method in brief: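 Antagonism measured as loss of luciferase signal in GH3 cells stably carrying a TRE-luciferase reporter, co-treated with compound and T3 (1 nM final) for 23.5 h at 37 C. Viability was read in the same well by CellTiter-Fluor.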

[9] = system: thyroid hormone receptor (rat, GH3 cells); test: qHTS assay to identify small molecule agonists of the thyroid receptor (TR) signaling pathway (AID 743066; calls by dose curve)
[10] = target: Estrogen receptor (Homo sapiens) (UniProt P03372); test: qHTS assay to identify small molecule antagonists of the estrogen receptor alpha (ER-alpha) signaling pathway (AID 743069; active = well fitted curve in the direction sought with a large enough effect in the signal ratio in the repeat runs, not every such curve was filed as active; the % refers to the signal ratio)
Method in brief: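 Antagonist mode: compounds in DMSO were co-added with 17beta-estradiol to ER-alpha-bla HEK293 cells (2% charcoal-stripped serum) and left 18 h at 37C. Reporter inhibition was measured as FRET fluorescence after 2 h LiveBLAzer substrate at room temperature.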

[11] = qHTS assay to identify small molecule antagonists of the estrogen receptor alpha (ER-alpha) signaling pathway - cell viability counter screen (AID 743074; calls by dose curve;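 note: HEK293 cells carrying ER-alpha-UAS-bla reporter stimulated with 17beta-estradiol; nearly all actives have a fitted effect of over 45% in size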)
[12] = target: Estrogen receptor (Homo sapiens) (UniProt P03372); test: qHTS assay to identify small molecule agonists of the estrogen receptor alpha (ER-alpha) signaling pathway (AID 743075; calls by dose curve;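 note: HEK293 GripTite cells with ER-alpha and UAS-driven beta-lactamase reporter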)
[13] = target: Estrogen receptor (Homo sapiens) (UniProt P03372); test: qHTS assay to identify small molecule agonists of the estrogen receptor alpha (ER-alpha) signaling pathway using the BG1 cell line (AID 743079); note: nearly all actives have a fitted effect of over 20% in size
[14] = qHTS assay to identify small molecule antagonists of the estrogen receptor alpha (ER-alpha) signaling pathway using the BG1 cell line (AID 743080; calls by dose curve;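 note: BG1 cells stimulated with 17beta-estradiol alongside compound; series mostly up to about 70 µM; nearly all actives have a fitted effect of over 25% in size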)
Method in brief: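 After 5 days in phenol-red-free 10% charcoal-stripped FBS medium, BG1-Luc-4E2 cells were seeded, left 24 h at 37 C, co-treated with compounds and 17beta-estradiol for 21.5 h, then assayed for viability and luciferase.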

[15] = qHTS assay to identify small molecule antagonists of the estrogen receptor alpha (ER-alpha) signaling pathway using the BG1 cell line - cell viability counter screen (AID 743081);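 note: compound given together with 17beta-estradiol as the ER stimulus; series mostly up to about 70 µM; nearly all actives have a fitted effect of over 45% in size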
Aromatase (Homo sapiens) = Aromatase (Homo sapiens) (UniProt P11511); test: qHTS assay to identify aromatase inhibitors (AID 743083); note: series mostly up to about 70 µM; nearly all actives have a fitted effect of over 55% in size

Measured: Potency

Chain of Aromatase (Homo sapiens) (P11511 whole entry, looked up): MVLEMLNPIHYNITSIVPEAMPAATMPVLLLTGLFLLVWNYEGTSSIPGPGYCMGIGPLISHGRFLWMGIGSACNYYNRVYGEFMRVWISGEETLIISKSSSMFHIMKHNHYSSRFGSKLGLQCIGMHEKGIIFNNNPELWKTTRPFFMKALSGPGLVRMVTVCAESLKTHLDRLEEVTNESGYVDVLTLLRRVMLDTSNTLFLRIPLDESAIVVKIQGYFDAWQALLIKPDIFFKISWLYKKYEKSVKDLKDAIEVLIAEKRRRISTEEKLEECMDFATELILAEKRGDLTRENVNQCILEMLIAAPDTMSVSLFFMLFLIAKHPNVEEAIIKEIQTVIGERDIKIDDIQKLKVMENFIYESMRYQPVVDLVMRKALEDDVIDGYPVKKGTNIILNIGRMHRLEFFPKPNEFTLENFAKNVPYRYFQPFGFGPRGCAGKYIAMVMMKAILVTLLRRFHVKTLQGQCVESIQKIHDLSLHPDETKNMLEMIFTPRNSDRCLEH
Chain of Estrogen receptor (Homo sapiens) (P03372 whole entry, looked up): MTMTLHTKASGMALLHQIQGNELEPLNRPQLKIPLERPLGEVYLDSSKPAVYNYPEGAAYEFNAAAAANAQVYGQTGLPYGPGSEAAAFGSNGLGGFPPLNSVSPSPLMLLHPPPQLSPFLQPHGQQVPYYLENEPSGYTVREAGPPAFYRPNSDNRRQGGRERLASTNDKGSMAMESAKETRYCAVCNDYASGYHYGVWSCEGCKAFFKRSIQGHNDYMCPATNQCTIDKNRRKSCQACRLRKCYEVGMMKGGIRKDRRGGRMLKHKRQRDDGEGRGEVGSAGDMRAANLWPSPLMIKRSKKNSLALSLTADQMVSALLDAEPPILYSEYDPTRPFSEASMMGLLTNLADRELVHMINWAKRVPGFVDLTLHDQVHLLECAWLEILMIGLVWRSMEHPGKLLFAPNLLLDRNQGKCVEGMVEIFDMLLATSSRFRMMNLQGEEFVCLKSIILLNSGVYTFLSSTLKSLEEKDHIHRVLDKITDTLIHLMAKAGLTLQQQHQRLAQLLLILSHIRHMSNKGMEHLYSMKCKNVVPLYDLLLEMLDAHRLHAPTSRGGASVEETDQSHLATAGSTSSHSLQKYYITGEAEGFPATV

COC(=O)c1ccccc1C(=O)OC
inactive: all assays above

Cc1cc(-c2cc(C)c(N)c(C)c2)cc(C)c1N
inactive: all assays above

Nc1c(Cl)c(Cl)nc(C(=O)O)c1Cl
inactive: all assays above

COP(N)(=O)SC (stereo not drawn)
inactive: all assays above

CNC(=O)Oc1ccccc1OC(C)C
inactive: all assays above

O=C(O)c1ccccn1
inactive: all assays above

CC1C=[C-]C=C1.[C-]#[O+].[C-]#[O+].[C-]#[O+].[Mn]
inactive: all assays above

O=[N+]([O-])c1ccc([As](=O)(O)O)cc1
inactive: all assays above
